The source of these data is PubChem BioAssay AID686940 (The Scripps Research Institute Molecular Screening Center, 2013).

The structures appear in SMILES notation. Out of some 370,000 compounds screened, about 2,600 (0.7%) were called active.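 The calls were made as follows: active = inhibition above a per-plate cutoff, mean inhibition of test wells between control levels plus 3 SD (cut at about 38% in these data); inactive = the rest.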 The list comes from a sample in which actives are over-represented; it also holds similar structures and randomly drawn compounds.

The target of the assay is COUP transcription factor 2 (Homo sapiens) (UniProt P24468). Kind of assay: NR2F2 transcriptional activity inhibitors, primary screen, cell-based, luciferase reporter, HEK293T, luminescence (AID 686940).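 Also: cells cotransfected with COUP-TFII expression vector driving the NGFI-A reporter; 0% = median of COUP-TF2 test wells and 100% = reporter-only cells.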 The settings on record: HEK293T NGFI-A luciferase reporter, at 8.6 µM, hits give high values. For orientation: Reporter assays use an easily measured gene product as a stand-in for the process of interest.
Chain of COUP transcription factor 2 (Homo sapiens) (P24468 whole entry, looked up): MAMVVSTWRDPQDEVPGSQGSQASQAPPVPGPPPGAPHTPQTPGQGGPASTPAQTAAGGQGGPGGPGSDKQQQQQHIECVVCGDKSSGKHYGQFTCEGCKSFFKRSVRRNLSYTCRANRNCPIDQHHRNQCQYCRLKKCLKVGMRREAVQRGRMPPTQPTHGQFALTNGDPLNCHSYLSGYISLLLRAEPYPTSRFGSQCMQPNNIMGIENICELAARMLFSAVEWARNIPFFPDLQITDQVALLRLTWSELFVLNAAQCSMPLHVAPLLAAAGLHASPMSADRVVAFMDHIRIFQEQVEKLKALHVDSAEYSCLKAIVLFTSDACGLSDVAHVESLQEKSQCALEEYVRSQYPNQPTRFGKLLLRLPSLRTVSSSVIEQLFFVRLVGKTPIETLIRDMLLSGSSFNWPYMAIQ
As usually defined, the inhibition is the relative decrease from the control value, in per cent. On to `CCn1ccnc1CN(C)C(=O)c1cc(COc2ccc(Cl)cc2OC)on1`, for which the inhibition was -30.8% (inactive).

Regarding `COc1cccc(CNc2nc(NCc3ccccc3OC)nc3ccsc23)c1`, the inhibition was 39.1% (active).

Consider `O=C(c1c(F)cccc1F)N1CCN(S(=O)(=O)c2ccc3c(c2)OCCO3)CC1`, for which the inhibition is 38.1% (active).

Consider `CN(C(=O)c1cccc(NC(=O)Cc2cccc(NC(=O)C3CCCN(C(=O)C4CC4)C3)c2)c1)C1CCC1` (configuration not stated), for which the inhibition was 2.2% (inactive).

On to `CC(C)CNc1cccc2c1S(=O)(=O)N(Cc1cn(Cc3ccccc3C(F)(F)F)nn1)Cc1ccccc1O2`, for which the inhibition is 3.92% (inactive).

Turning to `Cc1ccc2nc(-c3ccccc3)c(CC3CCCCC3)n2c1`, the inhibition is -52.4% (inactive).

For `CC(C)CNc1cccc2c1S(=O)(=O)N(Cc1cn(Cc3ccc(Cl)cc3)nn1)Cc1ccccc1O2`, the inhibition was 5.91% (inactive).

On to `CCc1ccc(-c2nc(SCC(=O)NC3CCCC3)n[nH]2)cc1`, for which the inhibition was 53.3% (active).

Turning to `CCOC(=O)C1(Cc2cccc(OC)c2)CCN(Cc2csc(C(C)=O)c2)CC1`, the inhibition is -6.31% (inactive).

For the compound `O=C1CC[C@@]23CCCN2C(=O)CCC[C@H]3[C@H]1Cc1ccccc1`, the inhibition was -3.33% (inactive).

As for `CN1C(=O)c2cc(NS(C)(=O)=O)ccc2OC[C@@H]2O[C@@H](CC(=O)NCc3ccc(-c4ccccc4)cc3)CC[C@H]21`, the inhibition is -21.8% (inactive).

`CCCOc1ccc(F)cc1-c1cc(C(=O)Nc2ccc(F)cc2)[nH]n1`: the inhibition is -7.05% (inactive).

Consider `Cc1ccc(NC(=O)c2ccc(S(=O)(=O)NCC3CCCO3)cc2)cc1C` (configuration not stated), for which the inhibition is -13.5% (inactive).

For `COc1ccc(-n2c(C)cc(C(=O)CSc3nnc(-c4cccs4)o3)c2C)cc1`, the inhibition is 54.9% (active).

As for `COC(=O)c1cccc(Cn2ccc3ccc(-c4ccc5ccn(C(=O)c6ccccc6C)c5c4)cc32)c1`, the inhibition was -1.59% (inactive).

Regarding `O=C(Nc1ccc(Br)cc1)OCCN1C(=O)CCC12CCC(c1ccccc1)CC2` (configuration not stated), the inhibition is -11.1% (inactive).

For the compound `CCOC(=O)N1CCN(C(=O)C[C@@H]2C(=O)N(CCc3ccc(Cl)cc3)C3=CCCC[C@]32C(=O)OCC)CC1`, the inhibition is 45.6% (active).

Consider `CC(CCN1CCC(C(O)(c2ccccc2)c2ccccc2)CC1)Oc1ccc(C(F)(F)F)cc1` (configuration not stated), for which the inhibition is 9.47% (inactive).

For the compound `CC1(C)CC(N2CCN(C(c3ccccc3)c3ccccc3)CC2)=CC(=[N+]2CCCCC2)C1`, the inhibition is 85.2% (active).

As to `O=C(CSc1nc2sc3c(c2c(=O)n1-c1ccccc1)CCCC3)NN=Cc1ccc(OCc2ccccc2)cc1`, the inhibition is -6.12% (inactive).

`CC(C)(C)NC(=O)C(c1cccnc1)N(C(=O)c1cnco1)c1ccc(C(C)(C)C)cc1` (configuration not stated): the inhibition was 36.4% (inactive).

On to `COc1ccccc1C(=O)CSc1nnc(-c2ccccn2)n1-c1ccccc1`, for which the inhibition is 9.59% (inactive).

`Oc1ccc(/C=C/c2c(F)cccc2F)c2cccnc12`: the inhibition was 14.9% (inactive).

Turning to `CCCNC(=O)C1(C)CCN1C(=O)Cc1ccc(-c2ccccc2)cc1` (configuration not stated), the inhibition is 27.8% (inactive).

`Cc1c(CCC(=O)N[C@@H](CC(C)C)C(=O)O)c(=O)oc2c(C)c3oc4c(c3cc12)CCCC4`: the inhibition is 6.96% (inactive).

Turning to `O=C(NCc1cccs1)C1CCCN(S(=O)(=O)c2ccc([N+](=O)[O-])cc2)C1` (configuration not stated), the inhibition is -10.3% (inactive).

Regarding `COc1ccc2c(c1)CN1CN(CCc3ccccc3)S(=O)(=O)CC21` (configuration not stated), the inhibition was 16% (inactive).

Regarding `Cc1ccc(OCC(=O)Nc2ccc(N3CCN(C(=O)c4ccco4)CC3)cc2)c(C)c1`, the inhibition is 44.3% (active).

For the compound `CCOc1ccc(Br)cc1CSC(=N)N`, the inhibition was 22.1% (inactive).

As to `O=C(COc1ncnc2ccccc12)NC(=O)NCc1ccccc1`, the inhibition is 11.2% (inactive).

Consider `CCc1ccc(-c2nn(-c3ccccc3)cc2CSC(=N)N)cc1`, for which the inhibition was -5% (inactive).

As for `O=C(CCNC(=O)c1ccc(Cl)cc1)NC1CCCc2ccccc21` (configuration not stated), the inhibition was -32.6% (inactive).

`O=C(c1ccncc1)N1CC[C@H]2[C@H](CCCN2Cc2ccc(F)cc2)C1`: the inhibition was -20.6% (inactive).

`CCc1c(C)nc(SCC(=O)NC2CCCC2)[nH]c1=O`: the inhibition is 11.9% (inactive).

As to `Cc1nc2ccccc2cc1OCc1ccc(F)cc1`, the inhibition is 41.9% (active).

As for `CCOC(=O)c1ccc(NC(=O)CCn2c(=O)oc3ccccc32)cc1`, the inhibition was 6.76% (inactive).

As for `Cc1cc(C)nc(NC(=S)N2CCN(c3ccc(C(F)(F)F)cn3)CC2)c1`, the inhibition is 22.9% (inactive).

Take `CCc1ccccc1OCC(=O)Nc1ccc(C)c(S(=O)(=O)N2CCCCCC2)c1`: the inhibition is 16.9% (inactive).

As for `CC(=O)c1cc(-c2ccc3ccccc3c2)c(=O)n2c1CCC2`, the inhibition is 16.2% (inactive).

Turning to `CN(c1ccc2nc3ccccc3c(=O)n2n1)C1CCCCC1`, the inhibition was 88.6% (active).

Turning to `O=C(Nc1cccc(Cl)c1)OC1CC2CC1[C@H]1CCCCN1[C@H]2Cc1ccccc1` (some centres not stated), the inhibition was 14.6% (inactive).

As for `CC1(C)CC2CC(C)(CN2c2ncnc3ccc(Br)cc23)C1` (configuration not stated), the inhibition is 16.5% (inactive).

As for `O=C(CN1C(=O)c2ccccc2S1(=O)=O)N1CCc2ccccc21`, the inhibition is 57.8% (active).

Turning to `Cc1ccccc1NC(=O)COC(=O)c1ccc(Sc2ncn[nH]2)c([N+](=O)[O-])c1`, the inhibition is 13.4% (inactive).

Consider `CC(CCN1CCC(C(O)(c2ccccc2)c2ccccc2)CC1)Oc1ccc([N+](=O)[O-])cc1Cl` (configuration not stated), for which the inhibition is 10.1% (inactive).

On to `Cc1ccc(NC(=O)Cc2cccc(F)c2)c(S(=O)(=O)N2CCOCC2)c1`, for which the inhibition is -8.19% (inactive).

With `Cc1cc(NS(=O)(=O)c2ccc(NC(=O)CSc3nnc(-c4ccc(C(C)(C)C)cc4)n3Cc3ccco3)cc2)nc(C)n1`, the inhibition was 1.48% (inactive).

In the case of `Cc1cc(C(=O)NN=C/C=C/c2ccco2)n[nH]1`, the inhibition was -13.9% (inactive).

Turning to `Cc1nc(CNS(=O)(=O)c2ccc(Oc3ccccc3)cc2)cs1`, the inhibition was 50.2% (active).

On to `Cc1ccc(CN2CCCCC(NC(=O)C3CCCCC3)C2=O)cc1` (configuration not stated), for which the inhibition was 2.64% (inactive).

Take `O=C(Nc1ccccc1C(=O)N1CCOCC1)c1ccc(CSc2ccccc2)cc1`: the inhibition was 6.62% (inactive).

Regarding `CC(=O)Nc1ccc(C(=O)Nc2cccc(S(=O)(=O)NC3=NCCC3)c2)cc1`, the inhibition was -6.18% (inactive).

Regarding `COC(=O)[C@]1(C#N)CC(=O)N(CC2CCCCC2)[C@@H]1c1ccccc1`, the inhibition was -5.14% (inactive).

As to `O=C1CC[C@@H](COc2ccc3[nH]cc(-c4ccccc4)c3c2-c2ccccc2)N1`, the inhibition is -9.36% (inactive).

With `COc1ccc(S[C@]2(C(=O)N(C)C)CC(=O)N(c3ccc(OC)cc3)[C@@H]2c2ccc(OC)cc2)cc1`, the inhibition is -1.97% (inactive).

In the case of `COc1cc(C(=O)NCc2nnc(SCC(=O)Nc3nc4ccc(C)cc4s3)o2)cc(OC)c1OC`, the inhibition was -8.42% (inactive).

On to `C=CCC1(CC=C)CCCN1C(=O)c1cc(COc2ccc(-n3cncn3)cc2)on1`, for which the inhibition was 53% (active).

As for `COc1ccc(CCNC(=O)CSc2nc3c([nH]2)c(=O)n(C)c(=O)n3C)cc1`, the inhibition was -4.66% (inactive).

Consider `COc1ccnc(C(=O)N2CCC(Oc3cccnc3)CC2)c1`, for which the inhibition is -26.8% (inactive).

In the case of `CCCCNC(=O)C[C@H]1C(=O)N(Cc2ccc(OC)cc2)C2=CCCC[C@@]21C(=O)OCC`, the inhibition is 7.45% (inactive).

As to `COC(=O)C12C=C3CC(c4ccccc4)=C3C(=O)N1Cc1[nH]c3ccccc3c1C2` (configuration not stated), the inhibition is 5.87% (inactive).

As for `c1coc(CCNc2ncnc3ccc(-c4ccc5c(c4)OCO5)cc23)c1`, the inhibition is -3.64% (inactive).

With `CC(O)(c1cccc(F)c1)c1nc(-c2ccc3c(c2)OCO3)cs1` (configuration not stated), the inhibition was 8.11% (inactive).

As to `COc1ccc(C(=O)Nc2cc(S(=O)(=O)N3CCCC3)ccc2Cl)cc1`, the inhibition was 1.63% (inactive).

Consider `COc1ccc(OC)c(NC(=O)c2cc(-c3cc(F)ccc3OCC3CCCO3)n[nH]2)c1` (configuration not stated), for which the inhibition is 87% (active).

For `CC(C)N1CCCCC(NC(=O)C(C)(C)C)C1=O` (configuration not stated), the inhibition was 0.07% (inactive).

With `CCC(=O)Nc1ccc2c(c1)C(=O)N(C)[C@H]1CC[C@H](CC(=O)NCCOC)O[C@@H]1CO2`, the inhibition is 13.3% (inactive).

Take `CCOC(=O)[C@]12CCCC3=C1N(CCC3)C(=O)[C@@H](CC(=O)NCC13CC4CC(CC(C4)C1)C3)C2`: the inhibition was 21.7% (inactive).

As to `COC(=O)c1ccccc1NC(=O)CSc1n[nH]c(-c2ccncc2)n1`, the inhibition is 8.9% (inactive).

With `CCCCCCCCn1c2c(c(=N)c3c1CCC3)CCCC2`, the inhibition is 84.5% (active).

Take `Cc1nc(CNS(=O)(=O)c2cc([N+](=O)[O-])ccc2C)cs1`: the inhibition is -13.5% (inactive).

For `COc1ccc(/C=C2\CC3(OC(C)=O)CCCN2C3)cc1` (configuration not stated), the inhibition is -13.1% (inactive).

Take `CCOC(=O)CNc1nc(Cl)nc(Nc2ccc(OC)cc2OC)n1`: the inhibition was 9.09% (inactive).

`COc1cccc(N(C)C(=O)[C@@H](C)[C@@H](O)c2ccc3ccccc3c2)c1`: the inhibition was -11.8% (inactive).

For the compound `CCOC(=O)[C@@]12CCC3=C1N(CCC3)C(=O)[C@H](CC(=O)N1CCN(C(=O)c3ccco3)CC1)C2`, the inhibition was 0.9% (inactive).

For `Cc1ccc(-c2nc3c(C)cc(Br)cn3c2Cc2ccccc2)cc1`, the inhibition was -5.6% (inactive).

`Cc1ccc(C)c(N2CCN(C(=O)Cn3ncn4cccc4c3=O)CC2)c1`: the inhibition is 10.1% (inactive).

With `Cc1cc(C(=O)CSc2nc(N)cc(=O)[nH]2)c(C)n1-c1cccc(F)c1`, the inhibition is 27.2% (inactive).

`CN(c1cccc(NC(=O)c2ccc(CN3CCc4ccccc4C3)cc2)c1)S(C)(=O)=O`: the inhibition is 61.4% (active).

Regarding `CC(=O)Nc1ccc(NC(=O)C2CCCN(S(=O)(=O)c3ccc(Cl)cc3)C2)cc1` (configuration not stated), the inhibition was -3.16% (inactive).

`c1coc(CNc2ncnc3ccccc23)c1`: the inhibition is 53.6% (active).

As to `O=C(O)c1ccc(NC(=O)c2ccc(COc3ccc(Cl)cc3)o2)cc1`, the inhibition was -7.9% (inactive).
